# Results as given in paper PMC11062922 (Nature Chemical Biology, 2023).
# Where two headings read alike, the source gives them in different places.
# Experiments:
# Parameters in all cases: species or system human, MV4-11 + K-562 + COLO205 + SK-N-BE2 + OVCAR-8
# AKT2 = details: read-out: apparent Kd, n = 1
# AKT3 = details: read-out: apparent Kd; compound concentrations: 100 nM and 1000 nM (sheet 'Samples'), CATDS: 0.118826721397903; n = 1
# CDK17 = details: read-out: apparent Kd; compound concentrations: 100 nM and 1000 nM (sheet 'Samples'), CATDS: 8.1529480800730997E-2; n = 1
# CDK9 = details: read-out: apparent Kd; compound concentrations: 100 nM and 1000 nM (sheet 'Samples'), CATDS: 7.5399196753672404E-2; n = 1
# CSNK1A1 = details: read-out: apparent Kd; compound concentrations: 100 nM and 1000 nM (sheet 'Samples'), CATDS: 8.2829529423840004E-2; n = 1
# HCK = details: read-out: apparent Kd; compound concentrations: 100 nM and 1000 nM (sheet 'Samples'), CATDS: 0.17397087448623899; n = 1
# ILK = details: read-out: apparent Kd; compound concentrations: 100 nM and 1000 nM (sheet 'Samples'), CATDS: 8.7046948596417206E-2; n = 1
# MAP2K1 = details: read-out: apparent Kd, n = 1
# NQO1 = details: read-out: apparent Kd, n = 1
# RIPK3 = details: read-out: apparent Kd; compound concentrations: 100 nM and 1000 nM (sheet 'Samples'), CATDS: 8.3707794531398802E-2; n = 1
# TP53RK = details: read-out: apparent Kd; compound concentrations: 100 nM and 1000 nM (sheet 'Samples'), CATDS: 8.4353152889517405E-2; n = 1
# ADRBK1 = details: read-out: apparent Kd; compound concentrations: 100 nM and 1000 nM (sheet 'Samples'), CATDS: 0.236668950824271; n = 1
# PIK3C3 = details: read-out: apparent Kd; compound concentrations: 100 nM and 1000 nM (sheet 'Samples'), CATDS: 0.27683551604583601; n = 1
# PIK3CB = details: read-out: apparent Kd; compound concentrations: 100 nM and 1000 nM (sheet 'Samples'), CATDS: 0.86026286553543596; n = 1
# AKT1 = details: read-out: apparent Kd, n = 1
# CDK16 = details: read-out: apparent Kd; compound concentrations:100 nM and 1000 nM (sheet 'Samples'); n = 1
# CDK6 = details: read-out: apparent Kd, n = 1
# GSK3A = details: read-out: apparent Kd, n = 1
# GSK3B = details: read-out: apparent Kd; compound concentrations:100 nM and 1000 nM (sheet 'Samples'); n = 1
# MAP2K2 = details: read-out: apparent Kd; compound concentrations:100 nM and 1000 nM (sheet 'Samples'); n = 1
# MAP3K1 = details: read-out: apparent Kd; compound concentrations:100 nM and 1000 nM (sheet 'Samples'); n = 1
# MYLK3 = details: read-out: apparent Kd; compound concentrations:100 nM and 1000 nM (sheet 'Samples'); n = 1
# NLK = details: read-out: apparent Kd; compound concentrations:100 nM and 1000 nM (sheet 'Samples'); n = 1
# STK11 = details: read-out: apparent Kd; compound concentrations:100 nM and 1000 nM (sheet 'Samples'); n = 1
# STK26 = details: read-out: apparent Kd; compound concentrations:100 nM and 1000 nM (sheet 'Samples'); n = 1
# TGFBR2 = details: read-out: apparent Kd; compound concentrations:100 nM and 1000 nM (sheet 'Samples'); n = 1
# CDK10 = details: read-out: apparent Kd; compound concentrations: 100 nM and 1000 nM (sheet 'Samples'), CATDS: 0.51704029448555699; n = 1
# CSNK1D = details: read-out: apparent Kd; compound concentrations: 100 nM and 1000 nM (sheet 'Samples'), CATDS: 0.21502598337996101; n = 1
# CSNK1E = details: read-out: apparent Kd; compound concentrations: 100 nM and 1000 nM (sheet 'Samples'), CATDS: 0.16970430448232399; n = 1
# RIOK2 = details: read-out: apparent Kd; compound concentrations: 100 nM and 1000 nM (sheet 'Samples'), CATDS: 0.18913150983507701; n = 1
# AGPS = details: read-out: apparent Kd; compound concentrations: 100 nM and 1000 nM (sheet 'Samples'), CATDS: 0.49272906791281001; n = 1
# NNT = details: read-out: apparent Kd; compound concentrations: 100 nM and 1000 nM (sheet 'Samples'), CATDS: 0.50748873234437097; n = 1
# [1] = compound concentrations:100 nM and 1000 nM (sheet 'Samples')
smiles,measurement,setting,value
Cl.N#CCc1ccc(Nc2nccc(Nc3ccc(Oc4ccccc4)cc3)n2)cc1 [GW639905A],potency estimated from few doses,"AKT2; compound concentrations: 100 nM and 1000 nM (sheet 'Samples'), CATDS: 8.2827110731653497E-2",1920 nM
same,potency estimated from few doses,AKT3,954 nM
same,potency estimated from few doses,CDK17,1990 nM
same,potency estimated from few doses,CDK9,2420 nM
same,potency estimated from few doses,CSNK1A1,1920 nM
same,potency estimated from few doses,HCK,532 nM
same,potency estimated from few doses,ILK,1720 nM
same,potency estimated from few doses,"MAP2K1; compound concentrations: 100 nM and 1000 nM (sheet 'Samples'), CATDS: 8.98649962952279E-2",1610 nM
same,potency estimated from few doses,"NQO1; compound concentrations: 100 nM and 1000 nM (sheet 'Samples'), CATDS: 9.3069785012321701E-2",1500 nM
same,potency estimated from few doses,RIPK3,1880 nM
same,potency estimated from few doses,TP53RK,1850 nM
Cc1cccc(Cn2ccn3c(=O)cc(N4CCOCC4)nc23)c1 [GSK2297542A],potency estimated from few doses,ADRBK1,1590 nM
same,potency estimated from few doses,PIK3C3,886 nM
same,potency estimated from few doses,PIK3CB,48.3 nM
O=C(Nc1n[nH]c2nc(-c3cccc(O)c3)ccc12)C1CC1 [SB-711805],potency estimated from few doses,AKT1; [1],1900 nM
same,potency estimated from few doses,AKT2; [1],2070 nM
same,potency estimated from few doses,CDK16,2150 nM
same,potency estimated from few doses,CDK6; [1],1880 nM
same,potency estimated from few doses,GSK3A; [1],147 nM
same,potency estimated from few doses,GSK3B,223 nM
same,potency estimated from few doses,MAP2K1; [1],2170 nM
same,potency estimated from few doses,MAP2K2,2290 nM
same,potency estimated from few doses,MAP3K1,1840 nM
same,potency estimated from few doses,MYLK3,1310 nM
same,potency estimated from few doses,NLK,1150 nM
same,potency estimated from few doses,NQO1; [1],1330 nM
same,potency estimated from few doses,STK11,2400 nM
same,potency estimated from few doses,STK26,2270 nM
same,potency estimated from few doses,TGFBR2,644 nM
Cc1cc(Cl)cc2c1NC(=O)C2=NNc1ccc(S(N)(=O)=O)cc1 [GW279320X],potency estimated from few doses,"AKT1; compound concentrations: 100 nM and 1000 nM (sheet 'Samples'), CATDS: 0.213173393679812",1720 nM
same,potency estimated from few doses,"AKT2; compound concentrations: 100 nM and 1000 nM (sheet 'Samples'), CATDS: 0.21750959040308801",1630 nM
same,potency estimated from few doses,CDK10,316 nM
same,potency estimated from few doses,"CDK6; compound concentrations: 100 nM and 1000 nM (sheet 'Samples'), CATDS: 0.20931890266427899",1810 nM
Clc1ccc(CNc2nccc(-c3cnn4ncccc34)n2)cc1 [GW781673X],potency estimated from few doses,"AKT1; compound concentrations: 100 nM and 1000 nM (sheet 'Samples'), CATDS: 0.20624871442291401",1400 nM
same,potency estimated from few doses,CSNK1D,1290 nM
same,potency estimated from few doses,CSNK1E,2140 nM
same,potency estimated from few doses,"GSK3A; compound concentrations: 100 nM and 1000 nM (sheet 'Samples'), CATDS: 0.23143029559655601",1130 nM
same,potency estimated from few doses,RIOK2,1670 nM
Cc1cc(O)cc(C)c1/C=C/c1cncc(C(=O)N(C)C)c1 [GW427984X],potency estimated from few doses,AGPS,1860 nM
same,potency estimated from few doses,NNT,1750 nM
